DAT uptake mod – changed human dopamine transporter uptake under cocaine IC80. B-score at 10 µM. LLC-PK1 hDAT cells, [14C]-dopamine uptake with cocaine IC80; actives deviate in either direction. Q01959. actives 1.3% (n = 110,000);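 active = Z score or B-score, a plate-position-corrected score, falls beyond the plate's 99.7% confidence bounds, in either direction; inactive = both scores lie inside the 99.7% bounds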
CYP2C19 act – activators of human cytochrome P450 2C19 | P33261 | recombinant CYP2C19, luciferin-H EGE luminescence; active compounds read high; 0 = fully inhibited enzyme, 1 = untreated enzyme | activation factor at 5 µM | 96,000 tested, under 10 active | AID 1025;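 active = activation factor of at least 2 at 5 µM in the primary screen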
Target sequence (P33261 whole entry, looked up): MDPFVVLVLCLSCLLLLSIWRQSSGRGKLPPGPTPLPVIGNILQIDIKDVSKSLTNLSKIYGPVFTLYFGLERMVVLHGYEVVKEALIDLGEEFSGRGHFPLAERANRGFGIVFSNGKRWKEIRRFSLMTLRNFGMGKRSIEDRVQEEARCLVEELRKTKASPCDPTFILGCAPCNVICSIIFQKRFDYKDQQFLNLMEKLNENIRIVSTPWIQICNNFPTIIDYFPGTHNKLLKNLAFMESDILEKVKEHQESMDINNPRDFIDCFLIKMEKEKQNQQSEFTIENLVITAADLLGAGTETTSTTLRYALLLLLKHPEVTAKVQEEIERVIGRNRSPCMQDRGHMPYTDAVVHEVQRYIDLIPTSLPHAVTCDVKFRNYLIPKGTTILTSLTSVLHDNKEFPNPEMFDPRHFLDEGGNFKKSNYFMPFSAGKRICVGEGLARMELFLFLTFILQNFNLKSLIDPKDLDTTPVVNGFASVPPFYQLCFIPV
CYP2C19 inh – blocks human cytochrome P450 2C19 | CYP2C19 Supersomes, luciferin-H EGE luminescence, 30 min | inhibition, % at 5 µM | actives 21% (n = 96,000) | AID 778;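 active = CYP2C19 inhibition above a set limit at 5 µM in the primary screen, cut at about 50% in these data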
CYP2C9 activ – activators of human CYP2C9; AID 1024; recombinant CYP2C9, luciferin-H conversion, luminescence; active compounds read high; factor 1 = untreated enzyme, 0 = blocked; actives 1.4% (n = 96,000); activation factor at 5 µM; P11712;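 active = activation factor of 2 or more for CYP2C9 at a 5 µM dose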
D1 allo mod – allosterically modulates the human D1 dopamine receptor; P21728; HEK293 D1, CRE-luciferase, dopamine EC30 potentiation; actives deviate in either direction; B-score at 10 µM; actives 5.9% (n = 58,000); AID 641;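 active = luminescence count or its row- and column-corrected plate score outside the 99.7% band of the plate's sample wells, on either side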
CYP2C9 inh – blocks human cytochrome P450 2C9; inhibition, % at 5 µM; actives 20% (n = 96,000); CYP2C9 Supersomes, luciferin-H conversion, luminescence; P11712; AID 777;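 active = blocking of liver enzyme CYP2C9 beyond about 50% at 5 µM, limit read from the data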
Numbers stand for hits; – = inactive; · = no result shown. Shown are actives, neighbours in structure and some others; about 28% of the full set was active somewhere.

SMILES	DAT uptake mod	CYP2C19 act	CYP2C19 inh	CYP2C9 activ	D1 allo mod	CYP2C9 inh
CSc1nnc(C2CCCN2)n1C (stereo not given)	–	–	–	–	·	–
COc1cc(S(=O)(=O)n2ccc(C)n2)c(OC)cc1Cl	–	–	67.3	–	·	–
CC(C)(C)NC(=O)C(c1ccco1)N(C(=O)Cn1nnc(-c2ccc(F)cc2)n1)c1ccccc1 (stereo not given)	·	·	·	·	–	·
O=C(CCSc1ccc(F)cc1)Nc1ccc(-n2cnnn2)cc1	–	–	59	–	·	–
CCOC(=O)N1CCN(C(=O)c2ccc(CS(=O)(=O)c3ccc(OC)cc3)o2)CC1	–	–	–	–	–	70.8
CCCC(=O)Nn1cnc2c(c1=O)C1(CCCCC1)Cc1ccccc1-2	–	–	50	–	·	64
COC(=O)C1=C(C)OC(N)=C(C#N)C1c1ccccc1 (stereo not given)	–	–	83	–	–	–
COc1cccc(CNC(=O)C2CCCN(S(C)(=O)=O)C2)c1 (stereo not given)	–	–	–	–	–	75
COc1ccc(C)cc1NC(=O)c1cc2c(CO)cnc(C)c2oc1=N	–	·	·	·	–	·
CCCCN(CC)CCNS(=O)(=O)c1ccc2c(c1)oc(=O)n2C	–	–	–	–	·	–
c1ccc(NCn2cncn2)nc1	–	–	–	–	·	–
O=C(CSc1ncn[nH]1)Nc1ccccc1C(=O)O	–	–	–	–	–	–
CC(=O)Oc1cccc(/C=c2\sc3nc(-c4ccco4)nn3c2=O)c1	–	–	–	–	–	–
COc1ccc(S(=O)(=O)NCCc2ccc(F)cc2)cc1	–	–	100	–	–	–
Cn1c(=O)c2c(nc(SCc3ccccn3)n2C)n(C)c1=O	·	–	–	–	–	–
CCC(C(=O)NC1CCCC1)N(C(=O)Cn1nnc(-c2ccc(C)o2)n1)C(C)(C)C (stereo not given)	–	–	–	–	–	–
CCCCn1c(SCC(=O)NCc2cccs2)nc2c1c(=O)n(C)c(=O)n2C	–	–	–	–	–	–
COC(=O)c1cc(-c2c[nH]c3ccccc23)n[nH]1	–	–	85.4	–	–	83.6
Cc1ccc(C)c(N2CCN(C(=O)CNS(=O)(=O)c3cccs3)CC2)c1	1.7	–	54	–	·	50
N#Cc1c2n(c(=O)[nH]c1=O)CCCCC2	–	·	·	·	–	·
CCCCNC(=O)C1CCN(S(=O)(=O)c2c(C)noc2/C=C\c2ccc(OC)cc2)CC1	–	–	–	–	·	–
COc1ccccc1N1CCN(CCCNC(=O)Nc2ccccc2)CC1	–	·	·	·	-4.8	·
O=C(NC12CCC(O)C(SC1)/C2=N/O)c1ccccc1 (stereo not given)	–	–	–	–	–	–
Cc1cccn2c(=O)c3cc(C(=O)N4CCN(c5ccccc5)CC4)n(C)c3nc12	·	·	·	·	–	·
CCCCN(CCCC)S(=O)(=O)c1ccc2[nH]c(=O)[nH]c2c1	–	–	–	–	·	–
SMILES	DAT uptake mod	CYP2C19 act	CYP2C19 inh	CYP2C9 activ	D1 allo mod	CYP2C9 inh
CC(C)(C)CNc1cc(N2CCCC2)ccc1[N+](=O)[O-]	–	–	–	–	·	–
C/C(Cc1ccccc1)=N\NC(=O)CCCCCC(=O)N/N=C(\C)Cc1ccccc1	–	–	57	–	·	–
COc1ccc(CC(=O)Nc2oc(-c3ccccc3)c(-c3ccccc3)c2C#N)cc1OC	–	·	·	·	–	·
CCCCC(=O)Nc1ccc(C(=O)NCc2ccncc2)cc1	–	–	62.7	–	–	69.7
CCSc1nnc(Nc2ccccc2)s1	–	–	–	–	–	–
Cc1nc(NC(=O)c2csc3ccccc23)sc1C	–	–	–	–	-3.4	–
O=C(NC1CCCCC1)c1noc2c1CCCCC2	–	–	94.3	–	–	–
Cc1ccc(NCc2cccnc2)cc1	–	–	54	–	·	–
CCCn1c(N)nc2ccccc21	–	–	–	–	·	–
COc1cc(S(=O)(=O)NC2CCCCC2)ccc1F	–	–	85	2.1	·	–
COc1cccc(N(CC(=O)N2CCN(C)CC2)S(=O)(=O)c2ccc(C)cc2)c1	–	–	–	–	–	–
CCCCCCCCCCS(=O)(=O)N/N=C/c1ccc([N+](=O)[O-])cc1	–	–	–	–	·	–
COc1ccc(-c2oc(NC(=O)CCl)c(C#N)c2-c2ccc(OC)cc2)cc1	–	–	54	–	·	96
CCC(C)(C)NC(=O)CN(C(=O)c1snc(C(N)=O)c1N)c1ccc2c(c1)OCO2	–	–	–	–	–	57
CC1CCCCN1C(=O)CSc1nnc(-c2ccco2)n1CC1CCCO1 (stereo not given)	–	–	83	–	–	–
O=C(CSc1ccc2nnc(-c3cccnc3)n2n1)N1CCc2ccccc21	·	–	–	–	–	–
CC(=O)N1CCc2ccc(C(=O)CN3CCN(c4cccc(C)c4C)CC3)cc21	–	–	–	–	–	–
COc1ccccc1OCCCn1c(=O)sc2ccccc21	–	–	100	–	–	74
COc1ccc(-c2ccc(/C=C3\C(=O)N(c4ccccc4)N=C3c3ccccc3)o2)c([N+](=O)[O-])c1	–	–	56	–	·	71
Cc1c(NC(=O)Nc2ccc(Cl)c(Cl)c2)c(=O)n(-c2ccccc2)n1C	–	–	–	–	–	–
CCCN(CCC)CCNS(=O)(=O)c1ccc2c(c1)oc(=O)n2C	–	–	–	–	–	–
COc1ccc(CCNC(=O)c2nn(C)cc2Cl)cc1	–	–	70.1	–	–	–
CCN(CC)S(=O)(=O)c1ccc(NS(=O)(=O)c2cccc(C)c2)cc1	–	–	–	–	–	90.7
CCOC(=O)c1c(C2COc3ccccc3O2)csc1NC(=O)c1ccccc1 (stereo not given)	–	–	–	–	·	71
COc1ccc(C2/C=C\CN(Cc3ccc(N(C)C)cc3)CC(=O)N2Cc2ccc(F)cc2)cc1 (stereo not given)	–	·	·	·	·	·
COc1ccccc1NC(=O)c1ccc(NS(C)(=O)=O)cc1	–	–	–	3.3	–	–
COc1ccccc1-n1c(=O)[nH]c2c(C(N)=O)nc(-c3cccnc3)nc21	–	·	·	·	18.3	·
O=C(NCCc1csc(-c2ccccc2)n1)c1c(F)cccc1F	–	·	·	·	·	·

Screening data (PubChem BioAssay)
